Assay results as given in the supplement of paper PMC11732987, “Enantioselective OTUD7B fragment discovery through chemoproteomics screening and high-throughput optimisation” (Communications Chemistry, 2025).

What was measured:
Experiment in all cases: log2 ratio of Biotin-Ahx-Ub-VS probe labelling (fragment/DMSO); higher = less target engagement (more negative = stronger competition), active = hit call of the paper (q ≤ 0.05, log2 ratio ≤ -1)
Details in all cases: compound concentration: 200 uM; treatment time: 3 h
[1] = biological target: USP34 (UniProt Q70CQ2)
Chain of USP34 (Q70CQ2 whole entry, the tested form may be a part): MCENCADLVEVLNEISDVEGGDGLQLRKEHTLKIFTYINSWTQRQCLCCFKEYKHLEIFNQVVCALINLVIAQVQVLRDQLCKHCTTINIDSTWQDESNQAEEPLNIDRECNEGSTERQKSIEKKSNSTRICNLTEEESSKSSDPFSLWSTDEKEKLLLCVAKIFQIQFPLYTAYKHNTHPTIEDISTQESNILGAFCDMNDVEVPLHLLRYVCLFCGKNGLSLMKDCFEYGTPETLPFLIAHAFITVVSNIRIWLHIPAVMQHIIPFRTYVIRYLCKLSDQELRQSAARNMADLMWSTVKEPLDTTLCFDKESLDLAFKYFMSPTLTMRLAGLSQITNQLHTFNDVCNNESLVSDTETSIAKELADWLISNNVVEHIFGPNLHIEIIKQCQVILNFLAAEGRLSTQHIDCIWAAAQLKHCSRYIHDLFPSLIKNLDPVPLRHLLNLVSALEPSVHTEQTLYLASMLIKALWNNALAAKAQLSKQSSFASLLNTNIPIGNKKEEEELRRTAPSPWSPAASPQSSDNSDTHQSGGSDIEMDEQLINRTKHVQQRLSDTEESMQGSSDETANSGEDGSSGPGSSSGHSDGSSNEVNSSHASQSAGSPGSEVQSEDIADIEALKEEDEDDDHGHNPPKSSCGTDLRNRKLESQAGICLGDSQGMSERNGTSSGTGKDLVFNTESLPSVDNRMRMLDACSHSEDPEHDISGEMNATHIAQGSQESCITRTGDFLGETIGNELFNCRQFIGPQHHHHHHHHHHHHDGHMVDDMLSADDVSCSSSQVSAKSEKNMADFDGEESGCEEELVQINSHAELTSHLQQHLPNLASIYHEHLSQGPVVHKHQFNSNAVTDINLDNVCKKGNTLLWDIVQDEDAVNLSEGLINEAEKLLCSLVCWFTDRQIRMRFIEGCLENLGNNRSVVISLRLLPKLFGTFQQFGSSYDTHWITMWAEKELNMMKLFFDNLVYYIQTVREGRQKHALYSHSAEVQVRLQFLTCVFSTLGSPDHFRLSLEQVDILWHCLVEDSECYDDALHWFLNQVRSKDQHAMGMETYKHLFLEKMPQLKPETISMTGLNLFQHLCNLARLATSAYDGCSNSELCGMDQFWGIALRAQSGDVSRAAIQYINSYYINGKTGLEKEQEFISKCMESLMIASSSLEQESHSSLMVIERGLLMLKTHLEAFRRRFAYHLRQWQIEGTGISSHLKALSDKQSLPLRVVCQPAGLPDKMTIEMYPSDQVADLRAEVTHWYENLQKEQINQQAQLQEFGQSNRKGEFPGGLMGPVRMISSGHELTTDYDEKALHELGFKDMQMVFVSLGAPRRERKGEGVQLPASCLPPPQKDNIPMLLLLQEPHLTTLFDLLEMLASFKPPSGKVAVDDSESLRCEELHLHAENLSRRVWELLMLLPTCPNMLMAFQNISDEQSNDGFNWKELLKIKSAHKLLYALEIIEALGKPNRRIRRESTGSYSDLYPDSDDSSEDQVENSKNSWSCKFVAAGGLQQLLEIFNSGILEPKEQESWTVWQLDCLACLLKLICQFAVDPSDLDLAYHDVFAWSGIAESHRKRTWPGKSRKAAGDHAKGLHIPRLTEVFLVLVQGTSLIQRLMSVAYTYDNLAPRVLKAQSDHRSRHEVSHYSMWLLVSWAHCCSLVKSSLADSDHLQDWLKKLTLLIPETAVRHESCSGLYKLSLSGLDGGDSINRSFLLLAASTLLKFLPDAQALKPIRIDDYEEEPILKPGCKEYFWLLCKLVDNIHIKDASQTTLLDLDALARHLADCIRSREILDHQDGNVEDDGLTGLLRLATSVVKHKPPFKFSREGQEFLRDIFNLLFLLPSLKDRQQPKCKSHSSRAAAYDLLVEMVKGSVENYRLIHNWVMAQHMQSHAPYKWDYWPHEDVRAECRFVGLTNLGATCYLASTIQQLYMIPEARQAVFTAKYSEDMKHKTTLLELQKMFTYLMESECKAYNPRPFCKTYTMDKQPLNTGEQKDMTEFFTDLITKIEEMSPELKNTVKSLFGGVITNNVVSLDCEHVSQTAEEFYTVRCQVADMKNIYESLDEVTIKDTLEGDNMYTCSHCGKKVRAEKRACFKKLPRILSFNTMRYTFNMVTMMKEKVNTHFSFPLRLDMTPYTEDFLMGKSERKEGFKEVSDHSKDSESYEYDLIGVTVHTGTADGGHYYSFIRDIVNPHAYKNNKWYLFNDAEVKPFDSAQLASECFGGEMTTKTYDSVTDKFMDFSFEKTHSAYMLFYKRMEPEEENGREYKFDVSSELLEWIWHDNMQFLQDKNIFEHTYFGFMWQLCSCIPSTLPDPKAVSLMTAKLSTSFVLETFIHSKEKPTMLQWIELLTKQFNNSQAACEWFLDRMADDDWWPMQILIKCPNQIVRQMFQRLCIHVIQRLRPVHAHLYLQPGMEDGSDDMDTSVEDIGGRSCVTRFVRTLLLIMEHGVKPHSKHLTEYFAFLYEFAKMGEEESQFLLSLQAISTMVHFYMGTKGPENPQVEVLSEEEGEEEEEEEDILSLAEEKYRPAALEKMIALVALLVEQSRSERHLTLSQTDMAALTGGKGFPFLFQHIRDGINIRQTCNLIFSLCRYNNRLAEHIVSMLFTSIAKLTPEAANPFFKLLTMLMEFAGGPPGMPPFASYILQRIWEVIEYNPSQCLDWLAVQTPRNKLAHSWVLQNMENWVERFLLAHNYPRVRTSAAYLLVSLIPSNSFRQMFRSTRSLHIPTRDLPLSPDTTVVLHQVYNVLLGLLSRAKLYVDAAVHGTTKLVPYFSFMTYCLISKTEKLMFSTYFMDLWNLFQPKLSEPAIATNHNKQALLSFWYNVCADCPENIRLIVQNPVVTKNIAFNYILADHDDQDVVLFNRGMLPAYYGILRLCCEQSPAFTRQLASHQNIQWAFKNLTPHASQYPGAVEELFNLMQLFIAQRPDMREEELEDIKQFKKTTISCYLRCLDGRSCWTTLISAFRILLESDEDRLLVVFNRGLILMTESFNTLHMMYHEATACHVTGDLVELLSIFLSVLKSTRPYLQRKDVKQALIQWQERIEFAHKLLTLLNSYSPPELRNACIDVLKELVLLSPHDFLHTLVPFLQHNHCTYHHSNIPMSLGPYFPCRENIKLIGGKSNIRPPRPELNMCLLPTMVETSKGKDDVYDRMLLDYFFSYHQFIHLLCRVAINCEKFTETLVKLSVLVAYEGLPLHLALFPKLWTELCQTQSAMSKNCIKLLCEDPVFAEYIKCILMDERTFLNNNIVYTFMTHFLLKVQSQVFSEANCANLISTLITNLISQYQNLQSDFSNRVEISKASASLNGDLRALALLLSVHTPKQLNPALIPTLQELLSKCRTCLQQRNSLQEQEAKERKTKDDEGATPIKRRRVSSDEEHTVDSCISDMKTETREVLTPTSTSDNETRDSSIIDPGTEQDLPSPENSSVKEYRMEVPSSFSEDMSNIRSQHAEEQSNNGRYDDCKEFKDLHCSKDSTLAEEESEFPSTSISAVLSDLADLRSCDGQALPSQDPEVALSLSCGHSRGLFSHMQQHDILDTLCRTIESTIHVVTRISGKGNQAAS
Outline: (§1)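 Fragment (200 µM) or vehicle was incubated for 3 h with triplicate HEK293T lysate samples of 495 µg, which were then treated with Biotin-Ahx-Ub-VS at 0.5 µM final for 1 h. Labelled DUBs were enriched on NeutrAvidin, digested with LysC and trypsin, and analysed by diaPASEF LC-MS/MS. Values are average log2 fragment/vehicle ratios from an unpaired t-test on global-median-normalised Spectronaut label-free quantities, using proteins with ≥2 unique peptides.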

[2] = biological target: T1, USP36 (UniProt Q9P275)
T1 sequence (whole entry): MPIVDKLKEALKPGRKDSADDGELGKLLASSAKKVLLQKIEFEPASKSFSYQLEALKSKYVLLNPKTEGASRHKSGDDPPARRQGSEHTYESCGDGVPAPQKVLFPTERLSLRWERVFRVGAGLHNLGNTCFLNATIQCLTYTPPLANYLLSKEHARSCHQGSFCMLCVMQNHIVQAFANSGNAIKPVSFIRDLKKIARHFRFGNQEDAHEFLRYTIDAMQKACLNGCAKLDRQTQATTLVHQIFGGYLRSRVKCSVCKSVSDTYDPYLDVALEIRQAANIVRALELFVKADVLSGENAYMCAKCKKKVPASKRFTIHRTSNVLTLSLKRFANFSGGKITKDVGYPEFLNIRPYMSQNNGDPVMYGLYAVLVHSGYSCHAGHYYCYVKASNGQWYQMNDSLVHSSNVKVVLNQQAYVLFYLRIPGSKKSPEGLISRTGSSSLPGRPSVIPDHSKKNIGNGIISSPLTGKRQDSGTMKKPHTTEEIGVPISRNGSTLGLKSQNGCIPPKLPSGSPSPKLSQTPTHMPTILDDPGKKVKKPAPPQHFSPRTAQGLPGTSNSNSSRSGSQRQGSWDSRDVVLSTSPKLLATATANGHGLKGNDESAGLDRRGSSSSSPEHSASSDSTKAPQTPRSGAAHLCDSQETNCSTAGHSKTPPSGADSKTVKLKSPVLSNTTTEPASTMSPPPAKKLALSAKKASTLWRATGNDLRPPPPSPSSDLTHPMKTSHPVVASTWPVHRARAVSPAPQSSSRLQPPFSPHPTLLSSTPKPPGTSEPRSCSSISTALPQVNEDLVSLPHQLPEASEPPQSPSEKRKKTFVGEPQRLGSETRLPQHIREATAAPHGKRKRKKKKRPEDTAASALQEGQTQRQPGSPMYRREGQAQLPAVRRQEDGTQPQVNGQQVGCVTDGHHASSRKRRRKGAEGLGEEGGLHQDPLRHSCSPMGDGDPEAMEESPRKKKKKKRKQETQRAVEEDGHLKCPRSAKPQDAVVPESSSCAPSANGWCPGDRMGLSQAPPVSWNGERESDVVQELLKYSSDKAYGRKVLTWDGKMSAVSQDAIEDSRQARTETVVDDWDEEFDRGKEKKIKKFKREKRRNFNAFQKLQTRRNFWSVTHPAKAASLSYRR
Outline: as §1

[3] = biological target: T2, USP38 (UniProt Q8NB14)
T2 sequence (whole entry): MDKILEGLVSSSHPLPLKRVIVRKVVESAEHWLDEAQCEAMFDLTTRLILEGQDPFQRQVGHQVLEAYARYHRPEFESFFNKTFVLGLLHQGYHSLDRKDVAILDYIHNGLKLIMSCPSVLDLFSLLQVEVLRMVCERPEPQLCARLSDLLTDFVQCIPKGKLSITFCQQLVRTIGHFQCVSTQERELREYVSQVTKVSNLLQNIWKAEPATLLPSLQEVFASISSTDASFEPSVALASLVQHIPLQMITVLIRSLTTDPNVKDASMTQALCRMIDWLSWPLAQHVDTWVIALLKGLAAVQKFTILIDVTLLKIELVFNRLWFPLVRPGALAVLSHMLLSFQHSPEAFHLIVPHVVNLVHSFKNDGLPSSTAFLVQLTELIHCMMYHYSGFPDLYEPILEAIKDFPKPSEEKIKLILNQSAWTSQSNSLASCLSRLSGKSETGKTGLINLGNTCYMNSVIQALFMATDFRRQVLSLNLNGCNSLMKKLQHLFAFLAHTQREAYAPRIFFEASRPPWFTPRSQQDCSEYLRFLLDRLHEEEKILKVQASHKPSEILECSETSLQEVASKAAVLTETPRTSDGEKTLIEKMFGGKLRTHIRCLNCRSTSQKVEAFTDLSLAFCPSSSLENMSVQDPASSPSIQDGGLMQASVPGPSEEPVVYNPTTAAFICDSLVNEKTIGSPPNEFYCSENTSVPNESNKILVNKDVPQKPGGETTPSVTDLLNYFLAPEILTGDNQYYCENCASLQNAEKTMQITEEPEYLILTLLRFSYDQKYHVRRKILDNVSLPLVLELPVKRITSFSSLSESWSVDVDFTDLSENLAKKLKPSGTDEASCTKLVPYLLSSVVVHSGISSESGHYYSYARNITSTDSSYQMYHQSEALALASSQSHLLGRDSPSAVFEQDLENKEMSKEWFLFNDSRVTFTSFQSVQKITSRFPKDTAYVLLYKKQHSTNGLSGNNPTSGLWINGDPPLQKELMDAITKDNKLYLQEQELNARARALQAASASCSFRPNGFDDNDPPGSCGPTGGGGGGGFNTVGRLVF
Outline: as §1

[4] = biological target: T3, USP39 (UniProt Q53GS9)
T3 sequence (whole entry): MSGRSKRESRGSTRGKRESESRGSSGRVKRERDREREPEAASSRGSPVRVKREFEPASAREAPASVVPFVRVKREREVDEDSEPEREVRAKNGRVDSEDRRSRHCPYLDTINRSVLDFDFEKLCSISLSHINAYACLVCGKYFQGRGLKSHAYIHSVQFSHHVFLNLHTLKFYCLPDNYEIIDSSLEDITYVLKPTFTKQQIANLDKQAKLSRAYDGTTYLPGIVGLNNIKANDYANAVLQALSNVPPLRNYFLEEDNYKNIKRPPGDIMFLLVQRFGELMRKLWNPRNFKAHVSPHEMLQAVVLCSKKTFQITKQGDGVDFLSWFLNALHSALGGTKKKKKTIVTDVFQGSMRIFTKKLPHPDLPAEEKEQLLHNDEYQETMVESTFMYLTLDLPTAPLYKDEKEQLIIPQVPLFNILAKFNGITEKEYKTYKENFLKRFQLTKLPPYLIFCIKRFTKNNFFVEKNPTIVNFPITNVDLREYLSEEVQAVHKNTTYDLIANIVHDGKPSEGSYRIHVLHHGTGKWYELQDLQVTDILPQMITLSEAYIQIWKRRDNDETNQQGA
Outline: as §1

[5] = biological target: T4, USP4 (UniProt Q13107)
T4 sequence (whole entry): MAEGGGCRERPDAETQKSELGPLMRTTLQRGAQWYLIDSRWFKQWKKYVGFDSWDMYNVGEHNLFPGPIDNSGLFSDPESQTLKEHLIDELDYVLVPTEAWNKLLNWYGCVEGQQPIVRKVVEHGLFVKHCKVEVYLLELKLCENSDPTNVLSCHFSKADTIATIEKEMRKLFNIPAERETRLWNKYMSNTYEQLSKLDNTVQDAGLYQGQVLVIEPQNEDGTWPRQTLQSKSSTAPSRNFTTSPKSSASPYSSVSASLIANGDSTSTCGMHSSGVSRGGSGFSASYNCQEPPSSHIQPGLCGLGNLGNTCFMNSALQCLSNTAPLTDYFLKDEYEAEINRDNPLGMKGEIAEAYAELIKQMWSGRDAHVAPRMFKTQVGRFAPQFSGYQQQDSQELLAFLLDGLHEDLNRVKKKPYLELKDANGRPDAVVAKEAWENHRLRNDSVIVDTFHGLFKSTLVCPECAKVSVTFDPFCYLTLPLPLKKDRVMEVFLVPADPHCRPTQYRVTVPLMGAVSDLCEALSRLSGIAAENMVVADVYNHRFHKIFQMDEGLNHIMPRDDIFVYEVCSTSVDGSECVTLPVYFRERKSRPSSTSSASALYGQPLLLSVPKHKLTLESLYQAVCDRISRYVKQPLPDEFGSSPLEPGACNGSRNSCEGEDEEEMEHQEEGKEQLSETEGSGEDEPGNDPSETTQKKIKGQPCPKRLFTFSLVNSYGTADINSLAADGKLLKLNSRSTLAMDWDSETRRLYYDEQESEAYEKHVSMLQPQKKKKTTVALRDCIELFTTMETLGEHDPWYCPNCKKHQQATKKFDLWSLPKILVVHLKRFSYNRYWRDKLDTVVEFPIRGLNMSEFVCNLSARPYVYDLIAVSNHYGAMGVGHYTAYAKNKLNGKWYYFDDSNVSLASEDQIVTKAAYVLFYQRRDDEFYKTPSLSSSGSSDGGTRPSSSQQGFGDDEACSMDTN
Outline: as §1

Measured: log2 ratio of Biotin-Ahx-Ub-VS probe labelling

CN(C)C(=O)c1ccc(CNC(=O)CCl)cc1
inactive: [1] 0.0263 | [2] 0.0235 | [3] 0.231 | [4] 0.0923 | [5] 0.059
